Data reported in PubChem BioAssay (NCI).
The panel holds about 83,000 compounds, 20% with a hit somewhere; the sample as a whole holds those more often.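 Single-concentration screen, 48 h exposure, 96-well plates. Endpoint: percent growth. Below 10 = active.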 Values without a mark were called inactive. Calls of active or inactive are those of the source.

Tested on: NCI-H23 lung
Assay: NCI-60 one-dose screen, 48 h (100 = growth as untreated, 0 = no growth, -100 = all killed)
Conditions: 10 µM unless noted
Method: Growth inhibition of the NCI-H23 human Non-Small Cell Lung tumor cell line is measured as a screen for anti-cancer activity. Cells are grown in 96 well plates and exposed to the test compound for 48 hours. Compounds are tested at a single concentration, which is 10^-5 M for most compounds. The reported endpoint is percent growth (GI% or GIPRCNT), where numbers from 0 - 100% represent growth inhibition, and numbers from -100% - 0 represent cell death. For example, a value of 40 represents 60% growth inhibition. A value of 0 means no net growth occurred over the course of the experiment. A value of -40 indicates 40% of cells at the beginning of the experiment died by the end of the experiment. A value of -100 means all cells are dead at the end of the experiment.
NCI-60 Human Tumor Cell Lines Screen was performed using the standard one-dose NCI protocol, which is described in more detail at https://dtp.cancer.gov/discovery_development/nci-60/default.htm.
Compounds with GIPRCNT values below 10 were considered active. Activity score was based on GIPRCNT using the following formula: […]
Score is 0 for GIPRCNT values of 100 or above, 50 for GIPRCNT values of 0, and 100 for GIPRCNT values of -100.

| SMILES | growth |
| --- | --- |
| O=C1Nc2cc(-c3ccc(O)cc3)ccc2/C1=C/c1ccc[nH]1 | -16% (active) |
| CC1=CC(C)(C)Nc2ccc(Cc3ccc4c(c3)C(C)=CC(C)(C)N4)cc21 | 97.1% |
| COc1ccc(/C=C/c2nc(-c3n[nH]c(=O)n3-c3ccccc3)c3ccccc3n2)cc1 | 94.8% |
| Cc1cc(C)nc(SC2=C(Nc3cc(Cl)ccc3O)C(=O)N(Cc3ccccc3)C2=O)n1 | 91.4% [30 µM] |
| O=C(Cc1ccccc1Nc1c(Cl)cccc1Cl)NN1C(=O)/C(=C/c2ccc(Br)cc2)SC1=S | 97.5% |
| CC(=O)OCCC/C(=C/c1cc2ccccc2c2ccccc12)[N+](=O)[O-] | -76.5% (active) |
| C=C1c2nc3ccccc3n2C=C(c2ccc(Cl)cc2)N1Cc1ccc(OC)cc1 | 54.2% |
| COc1ccc(C2CC(c3ccc(Cl)cc3)=NN2/C=C2\SC(=S)N(NC(=O)Cc3ccccc3Nc3c(Cl)cccc3Cl)C2=O)cc1 (stereo not given) | 80.1% |
| Cc1ccc(-c2onc3c(=O)[nH]nc(-c4ccccc4)c23)cc1 | 22.8% |
| COc1cc2c(cc1-c1c(C)noc1C)ncc1nc(C3CCC(F)(F)CC3)n([C@H](C)COC(F)F)c12 | 60.1% |
| CN1CCN(c2ccc(Nc3c4ccccc4nc4ccccc34)cc2)CC1 | 105% |
| Cc1ccccc1COc1ccc(-c2onc(C)c2-c2ccc(Cl)cc2)cc1 | 73.8% |
| CSc1ccc(-c2n[nH]nc2-c2cc3ccccc3s2)cc1 | 61.5% |
| CCCN1CCN(c2ccc3nc(-c4ccc5nc(-c6ccc(OCC)cc6)[nH]c5c4)[nH]c3c2)CC1 | 19.5% |
| NNCCc1ccc(NC(=O)CCCc2ccc(/C=C/C(=O)NO)cc2)cc1 | 64.9% |
| Cc1cc(N2CCCCCC2)nc(NC2CCCC(Nc3ccnc4cc(Cl)ccc34)C2)n1 (stereo not given) | -50.8% (active) |
| CN(C)C(=S)N=Nc1c(O)[nH]c2ccccc12 | 28.2% |
| NC(=NCCCOc1ccc(Cl)cc1)Nc1ccc(Cl)cc1 | 23.4% |
| C=C(C)C(=O)Nc1ccc(NC(C)C)cc1 | 113% |
| CCCCN1CCCn2c1nc1c2c(=O)n(CCC)c(=O)n1CCC | 104% |

| SMILES | growth |
| --- | --- |
| COc1ccc2[nH]cc(-c3noc(C(=O)c4cn(C)c5ccc(F)cc45)n3)c2c1 | 90.2% |
| O=S(=O)(Nc1ccc(NS(=O)(=O)c2ccccc2)c(Cl)c1)c1ccccc1 | 103% |
| Cc1[nH]c(-c2cc(N)ccc2Cl)c2c1C(=O)CCCC2 | 36.3% |
| COc1ccc2c(c1)c(-c1nonc1-c1cn(C)c3ccccc13)cn2C | 27.9% |
| CC1=NN(c2nc(-c3ccc(Cl)cc3)c(C#N)c(N3CCOCC3)n2)C(=O)C1 | 80.7% |
| N#CN1CCC[C@H]1C(=O)N1CCc2c(-c3[nH]nc4ncccc34)cccc21 | 4.9% (active) |
| CSc1nc2c(c(=O)[nH]1)C1(C(=O)Nc3ccccc31)c1c(nc(SC)[nH]c1=O)N2 | 105% |
| O=C(O)c1ccc(NC(=O)c2ccc(-c3cccc([N+](=O)[O-])c3)o2)cc1 | 91.8% |
| COc1cc2c(cc1-c1c(C)noc1C)ncc1nc(C3CCCC3)n([C@H](C)COC(F)F)c12 | 53.7% |
| COc1ccc(-c2cc(=O)c3c(OC)c4ccoc4cc3o2)cc1 | 99.4% |
| CCN1CCC2(CC1)NC(=O)c1c(c3ccc(Cl)c(Cl)c3n1C)C2C#N (stereo not given) | 70% |
| FC(F)(F)c1nc2c(NCc3ccc(-c4ccccc4)cc3)cccc2[nH]1 | 80.8% |
| CN1CCN(CCCOc2cccc3nc(Nc4cc(Cl)cc(Cl)c4)ccc23)CC1 | 36.7% |
| O=C(COc1ccc(-c2nc3cc(Cl)c(Cl)cc3[nH]2)cc1)N=Nc1c(O)[nH]c2ccccc12 | 31.8% |
| COc1cc(C(=O)/C=C/c2cccnc2Nc2ccc(Cl)cc2)cc(OC)c1OC | -17.5% (active) |
| Cc1cc(N2CCCCC2)nc(NC2CCCC(Nc3ccnc4cc(Cl)ccc34)C2)n1 (stereo not given) | -15.5% (active) |
| O=C(/C=C/c1cc(CN2CCOCC2)c(O)c2ncccc12)c1cc(CN2CCOCC2)c(O)c2ncccc12 | 30.5% |
| CC(C)C[C@@H](NC(=O)[C@@H](Cc1ccccc1)NC(=O)c1cnccn1)B1Oc2ccc(C[C@H](NC(=O)[C@H](Cc3ccc4c(c3)OB([C@@H](CC(C)C)NC(=O)[C@@H](Cc3ccccc3)NC(=O)c3cnccn3)O4)NC(=O)[C@@H](N)CC3CCC4OB([C@@H](CC(C)C)NC(=O)[C@@H](CC5CCCCC5)NC(=O)C5CNCCN5)OC4C3)C(=O)NCCCC[C@@H]3NC(=O)[C@@H](Cc4ccccc4)NC(=O)[C@H](CC(=O)O)NC(=O)CNC(=O)[C@H](CCCNC(=N)N)NC3=O)cc2O1 (stereo not given in full) | -41.3% (active) |
| CCOC(=O)c1csc(NC(=O)COc2cccc(/C=C3\CSc4ccccc4C3=O)c2)n1 | 9.12% (active) |
| CCn1c(O)c(/C=N/NC(=O)C(C)c2ccc(CC(C)C)cc2)sc1=S (stereo not given) | 39.2% |
